Among the data in PubChem BioAssay are fluorescence ratio and z-score values, retold here.

Activity calls are given as the source filed them. How the calls were made is not given here.

Tested on in the first assay: not listed separately
Description: compounds distorting NS3 helicase fluorescence signal – biochemical, NIH Clinical Collection, artefact control for HCV NS3 helicase inhibitor project (AID 743272).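 Further: HCV NS3 helicase with a Cy5 labelled single stranded DNA probe.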 Conditions: fluorescence interference counterscreen, HCV NS3 helicase assay; active compounds read low.
As for `O=C1N=C(O)CN1N=Cc1ccc(-c2ccc([N+](=O)[O-])cc2)o1`, the fluorescence ratio was 0.97 (inactive).

As for `CC(=O)O[C@@]12CO[C@@H]1C[C@H](O)[C@@]1(C)C(=O)[C@H](O)C3=C(C)[C@@H](OC(=O)[C@H](O)[C@@H](NC(=O)OC(C)(C)C)c4ccccc4)C[C@](O)([C@@H](OC(=O)c4ccccc4)[C@H]21)C3(C)C`, the fluorescence ratio was 0.93 (inactive).

With `CC1c2cccc(O)c2C(O)=C2C(=O)[C@]3(O)C(O)=C(C(N)=O)C(=O)[C@@H](N(C)C)[C@@H]3C[C@@H]21` (stereo not given in full), the fluorescence ratio is 0.95 (inactive).

As to `C=CC1=C(C(=O)O)N2C(=O)[C@@H](NC(=O)C(=NO)c3csc(N)n3)[C@H]2SC1`, the fluorescence ratio was 0.91 (inactive).

`C[C@H]1O[C@@H](O[C@H]2[C@@H](O)C[C@H](O[C@H]3[C@@H](O)C[C@H](O[C@H]4CC[C@@]5(C)[C@H](CC[C@@H]6[C@@H]5C[C@@H](O)[C@]5(C)C(C7=CC(=O)OC7)CC[C@]65O)C4)O[C@@H]3C)O[C@@H]2C)C[C@H](O)[C@@H]1O` (stereo not given in full): the fluorescence ratio is 0.99 (inactive).

As for `CON=C(C(=O)N[C@@H]1C(=O)N2C(C(=O)O)=C(COC(N)=O)CS[C@H]12)c1ccco1`, the fluorescence ratio was 1 (inactive).

Take `Cc1cc(=O)oc2cc(NC(=O)C3CCC(=O)N3)ccc12` (stereo not given): the fluorescence ratio is 0.91 (inactive).

On to `N[C@@H](C(=O)N[C@@H]1C(=O)N2C(C(=O)O)=C(CSc3cn[nH]n3)CS[C@H]12)c1ccc(O)cc1` (tested in a mixture with another compound), for which the fluorescence ratio was 1.01 (inactive).

In the case of `CN1CCN2c3ncccc3Cc3ccccc3[C@@H]2C1`, the fluorescence ratio was 1.01 (inactive).

Take `C=CC[C@@H]1C=C(C)C[C@H](C)C[C@H](OC)[C@H]2O[C@@](O)(C(=O)C(=O)N3CCCC[C@H]3C(=O)O[C@H](/C(C)=C/[C@@H]3CC[C@@H](O)[C@H](OC)C3)[C@H](C)[C@@H](O)CC1=O)[C@H](C)C[C@@H]2OC`: the fluorescence ratio was 0.92 (inactive).

With `CN(C)S(=O)(=O)c1ccc2c(c1)/C(=C\CCN1CCNCC1)c1ccccc1S2`, the fluorescence ratio is 0.96 (inactive).

On to `C[C@]12C=CC(=O)C=C1CC[C@@H]1[C@@H]2[C@@H](O)C[C@@]2(C)[C@H]1CC[C@]2(O)C(=O)COC(=O)CCC(=O)O`, for which the fluorescence ratio is 0.99 (inactive).

As to `CN(C)CC/C=C1/c2ccccc2COc2ccccc21`, the fluorescence ratio was 0.93 (inactive).

Regarding `CC(=O)NCCCCCCNC(C)=O`, the fluorescence ratio was 0.97 (inactive).

As for `CO[C@H]1C=CO[C@@]2(C)Oc3c(C)c(O)c4c(O)c(c5c(nc6cc(C)ccn65)c4c3C2=O)NC(=O)C(C)=CC=C[C@H](C)[C@H](O)[C@@H](C)[C@@H](O)[C@@H](C)[C@H](OC(C)=O)[C@@H]1C`, the fluorescence ratio was 1.01 (inactive).

`CO[C@H]1O[C@@H]2O[C@@]3(C)CC[C@H]4[C@H](C)CC[C@@H]([C@H]1C)[C@@]24OO3`: the fluorescence ratio is 1 (inactive).

As for `CC(C)CC(NC(=O)C(COC(C)(C)C)NC(=O)C(Cc1ccc(O)cc1)NC(=O)C(CO)NC(=O)C(Cc1c[nH]c2ccccc12)NC(=O)C(Cc1cnc[nH]1)NC(=O)C1CCC(=O)N1)C(=O)N[C@@H](CCCN=C(N)N)C(=O)N1CCCC1C(=O)NNC(N)=O` (stereo not given in full), the fluorescence ratio is 0.87 (inactive).

On to `COCCCCC(=NOCCN)c1ccc(C(F)(F)F)cc1`, for which the fluorescence ratio was 0.89 (inactive).

As to `CCN(CC)CCOc1ccc(C(=C(Cl)c2ccccc2)c2ccccc2)cc1`, the fluorescence ratio is 0.97 (inactive).

As for `CO[C@H]1/C=C/O[C@@]2(C)Oc3c(C)c(O)c4c(O)c(c(C=NN5CCN(C6CCCC6)CC5)c(O)c4c3C2=O)NC(=O)/C(C)=C\C=C\[C@H](C)[C@H](O)[C@@H](C)[C@@H](O)[C@@H](C)[C@H](OC(C)=O)[C@@H]1C`, the fluorescence ratio is 0.94 (inactive).

For `O=C1CN(N=Cc2ccc([N+](=O)[O-])o2)C(=O)N1`, the fluorescence ratio was 1 (inactive).

For `C=CC1=C(C(=O)O)N2C(=O)[C@@H](NC(=O)C(=NOCC(=O)O)c3csc(N)n3)[C@H]2SC1`, the fluorescence ratio is 0.95 (inactive).

For the compound `COc1cc(N)c(Cl)cc1C(=O)N[C@@H]1CCN(CCCOc2ccc(F)cc2)C[C@@H]1OC`, the fluorescence ratio was 0.96 (inactive).

Consider `COCC1=C(C(=O)OC(C)OC(=O)OC(C)C)N2C(=O)[C@@H](NC(=O)C(=NOC)c3csc(N)n3)[C@H]2SC1` (stereo not given in full), for which the fluorescence ratio is 1 (inactive).

For another assay, the system named is Neuropilin-2 / VEGF-C interaction (human). Description: small molecules blocking Neuropilin-2/VEGF-C interaction – biochemical, microplate binding format, z-score (AID 743281). Further: test concentration not given here. Conditions: microplate NRP2/VEGF-C binding assay; active compounds read low.
Regarding `CCC(=O)NS(=O)(=O)c1ccc(-c2c(-c3ccccc3)noc2C)cc1`, the z-score is 1.11 (inactive).

As for `CN(C)CC/C=C1/c2ccccc2COc2ccccc21`, the z-score was -0.308 (inactive).

On to `CC(=O)NCCCCCCNC(C)=O`, for which the z-score is -0.47 (inactive).

As for `CO[C@H]1O[C@@H]2O[C@@]3(C)CC[C@H]4[C@H](C)CC[C@@H]([C@H]1C)[C@@]24OO3`, the z-score is -0.742 (inactive).

On to `CC(C)CC(NC(=O)C(COC(C)(C)C)NC(=O)C(Cc1ccc(O)cc1)NC(=O)C(CO)NC(=O)C(Cc1c[nH]c2ccccc12)NC(=O)C(Cc1cnc[nH]1)NC(=O)C1CCC(=O)N1)C(=O)N[C@@H](CCCN=C(N)N)C(=O)N1CCCC1C(=O)NNC(N)=O` (stereo not given in full), for which the z-score was -0.441 (inactive).

Consider `COc1cc(N)c(Cl)cc1C(=O)N[C@@H]1CCN(CCCOc2ccc(F)cc2)C[C@@H]1OC`, for which the z-score is -0.527 (inactive).
